Assay outcomes from PubChem.
Mtb MbtI inh = blocks the Mycobacterium tuberculosis siderophore enzyme MbtI | purified MbtI enzyme, fluorescence intensity read-out | inhibition, % (test concentration not listed) | 100,000 tested, 0.89% active; in the data active = inhibition mostly above about 56%, no sharp cut-off; inactive = mostly below about 77%
AID504770 = growth inhibitors of E. coli YBA685 in a screen for V. cholerae RctB (chromosome II replication) inhibitors; E. coli YBA685 rctB-dependent plasmid, OD600 growth, 3 h; active compounds read low; z-score (concentration not given with the values); 130,000 tested, 0.27% active; AID 504770; in the data active = z-score below about -2, passing the limit was not always enough
Mtb MenB inh = blocks the Mycobacterium tuberculosis MenB enzyme | P9WNP5 | MenB enzyme assay, absorbance read-out | inhibition, % (concentration not given with the values) | AID 540299 | 100,000 tested, 0.43% active; in the data active = inhibition above about 21%, passing the limit was not always enough
Polio RdRp inh = poliovirus RNA polymerase inhibition. P03300. poliovirus polymerase elongation, fluorescence polarization; active compounds read low. % elongation, % (compound at 16.7 µg/mL). 150,000 tested, 0.66% active. AID 588519; in the data active = % elongation below about 90%
Target sequence (P03300 1749-2209 limits assumed): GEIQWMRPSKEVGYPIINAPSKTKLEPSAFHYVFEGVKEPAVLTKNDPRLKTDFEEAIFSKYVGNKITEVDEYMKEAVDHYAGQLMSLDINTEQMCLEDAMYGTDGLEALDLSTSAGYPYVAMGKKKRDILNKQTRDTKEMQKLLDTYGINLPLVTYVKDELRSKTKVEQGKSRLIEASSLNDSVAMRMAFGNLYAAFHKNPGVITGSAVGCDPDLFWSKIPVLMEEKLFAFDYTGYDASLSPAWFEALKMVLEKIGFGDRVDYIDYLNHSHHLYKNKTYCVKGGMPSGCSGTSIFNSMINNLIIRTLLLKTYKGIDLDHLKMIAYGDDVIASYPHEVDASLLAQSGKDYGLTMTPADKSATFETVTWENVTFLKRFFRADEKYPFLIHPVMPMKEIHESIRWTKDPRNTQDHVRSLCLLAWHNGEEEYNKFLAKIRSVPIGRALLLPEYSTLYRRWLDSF
Each line names hits and unclear results; the compound was inactive in the other large screens; ! = not active in a repeat. The list is not random: actives were taken first. Their share in the collection is about 1.4%.

NC(=S)NNc1ccc(Cl)c(Cl)c1	Mtb MbtI inh 95
NC(=O)COC(=O)c1cc2nc(Nc3ccccc3)sc2s1	none
S=c1n(CN2CCOCC2)c2ccccc2n1-c1ccccc1	Mtb MbtI inh 99, Polio RdRp inh 72
CSc1c(C#N)c(N)nc(SCc2ccc(F)c(F)c2)c1C#N	none (no result: Mtb MbtI inh, Mtb MenB inh, Polio RdRp inh)
COC(=O)c1cc(=O)n(C)[nH]1	none (no result: Mtb MbtI inh, Mtb MenB inh, Polio RdRp inh)
CCN(C(=O)Cn1c(=O)oc2cc(Cl)ccc21)c1cccc(C(F)(F)F)c1	Polio RdRp inh 82 (no result: Mtb MbtI inh, AID504770, Mtb MenB inh)
Cn1c(=S)[nH]c2cc(S(N)(=O)=O)ccc21	Polio RdRp inh 90
COc1cccc(C2=NS(=O)(=O)N(C)C(C(=O)Nc3cccc(O)c3)=C2)c1	Polio RdRp inh -16.0 (no result: Mtb MbtI inh, AID504770, Mtb MenB inh)
Cc1ccccc1-n1c(SCC(=O)N(C(C)C)C(C)C)nnc1-c1cccnc1	none
CCCn1c(SCC(=O)NCC(F)(F)F)n[nH]c1=O	none
COC(=O)C1=NC=CN2CCS(=O)(=O)N=C12	none (no result: Polio RdRp inh)
CNc1nnc(Sc2nnc(NC)s2)s1	Mtb MbtI inh 90
[N-]=[N+]=c1c(=O)ccc2c(=O)c3ccccc3c(=O)c1=2	AID504770 -6.35, Polio RdRp inh 82.0
O=C(O)c1cc(-c2ccco2)nc2ccc(Br)cc12	Polio RdRp inh 73 (no result: Mtb MbtI inh)
O=c1c2c3c(sc2ncn1CCc1ccccc1)CCCC3	none (no result: Mtb MbtI inh)
N/C(=N\O)c1ccncc1	none
COCCN(Cc1ccccc1)C(=O)c1ccc2c(c1)NC(=O)CS2	Mtb MbtI inh 63
COc1ccc(NCc2nc(-c3ccccc3)no2)cc1OC	none
COC(=O)c1cc(Br)c(O)c(Br)c1	none (no result: Mtb MbtI inh, Mtb MenB inh, Polio RdRp inh)
NC(=O)COc1ccc(S(=O)(=O)N2CCCCC2)cc1	none
Cc1nnc2sc(-c3cccc(NC(=O)c4cccc(F)c4)c3)nn12	none
COC(=O)CC1SC(=O)NC1=S (configuration not stated)	Mtb MbtI inh 84
O=C(Nc1cccc(F)c1)[C@H](CSCc1ccccc1)N1Cc2ccccc2C1=O	Polio RdRp inh 84 (no result: Mtb MbtI inh, AID504770, Mtb MenB inh)
COc1cccc(N2CCN(C(=O)Cn3ncc4c5ccccc5n(C)c4c3=O)CC2)c1	none (no result: Mtb MbtI inh, AID504770, Mtb MenB inh)
Cn1cc(NC(=O)N(Cc2ccco2)CC2CCCO2)c2ccccc2c1=O (configuration not stated)	Polio RdRp inh 82.0
CCC(CO)NC(=O)c1cc2c(n(-c3ccccc3)c1=O)CC(C)(C)CC2=O (configuration not stated)	none
O=C(COC(=O)/C=C/c1ccc(F)cc1)Nc1ncccn1	Polio RdRp inh 84
S=c1[nH]c2ccccc2n1CCOc1ccccc1	Mtb MbtI inh 95.4
CSc1nnc(NC(=O)c2ccco2)s1	none (no result: Mtb MbtI inh, Mtb MenB inh, Polio RdRp inh)
Cc1oc2c(c1C(=O)NCc1ccccc1)C(=O)c1ccccc1C2=O	none
Cc1nc(C(=O)NC2(O)C(=O)c3ccccc3C2=O)cs1	none (no result: Mtb MbtI inh, Mtb MenB inh, Polio RdRp inh)
ClCc1csc(Nc2ccccc2)n1	none (no result: Mtb MenB inh)
COc1ccc(C2C3=C(CC(c4ccco4)CC3=O)Nc3ncnn32)cc1 (configuration not stated)	none
N#CSc1ccc(NCCO)cc1C(F)(F)F	Mtb MbtI inh 58
CNCc1cc(=O)[nH]c2ccccc12	none
NS(=O)(=O)c1ccc(N2C(=O)CSC2=S)cc1	Mtb MbtI inh 57
O=C1CSC(=S)N1/N=C/c1cc(Br)cc(Br)c1O	Polio RdRp inh 90
S=c1sscc1-c1ccccc1	Polio RdRp inh 53 (no result: Mtb MbtI inh)
S=c1[nH]nc2ccccn12	Mtb MbtI inh 92!
CCOC(=O)c1c(N2C(=O)C=CC2=O)sc(C)c1-c1ccccc1	Mtb MbtI inh 76.6
N#CC1=C2SCN(C3CCCCC3)CN2C(=O)CC1c1ccccc1 (configuration not stated)	Mtb MbtI inh 72.8
NNC(=O)CSc1c(-c2cccs2)[nH]c2ccccc12	Mtb MenB inh 38
Cn1nc(-c2ccc(C(C)(C)C)cc2)cc1N	none (no result: Mtb MbtI inh, Mtb MenB inh, Polio RdRp inh)
CN1CCN(C(CNS(=O)(=O)c2ccccc2)c2cccnc2)CC1 (configuration not stated)	none (no result: Mtb MbtI inh, Mtb MenB inh, Polio RdRp inh)
O=C(CS(=O)(=O)Cc1ccccc1)Nc1ccc2c(c1)OCO2	none
CC(C)n1c(=S)[nH]c2c1c(=O)[nH]c(=O)n2C	Mtb MbtI inh 102!
Cc1cc(C)cc(NC(=O)c2sc3nc(-c4cc5ccccc5oc4=O)[nH]c(=O)c3c2C)c1	none (no result: Mtb MbtI inh, AID504770, Mtb MenB inh)
S=c1[nH]n(Cc2ccccc2)c(=NCc2ccccc2)s1	Mtb MbtI inh 65.0 (no result: Mtb MenB inh)
Cc1oc2c(c1C(=O)O)C(=O)c1ccccc1C2=O	Polio RdRp inh 66
CSc1ncccc1C(=O)Nc1ccc(F)cc1	none
CC(C)CC(N)C(=O)N1CCOCCOCCOCC1 (configuration not stated)	none
Cc1ccc(C)n1CCC(=O)O	Polio RdRp inh 69.0
CCOC(=O)c1[nH]c(=O)[nH]c1CSc1ccccn1	Mtb MbtI inh 91
COC(=O)c1sc(=S)n(-c2cccc(Cl)c2)c1N	Mtb MbtI inh 94
